Results published in PubChem BioAssay.

Assay: inhibitors of fungal efflux pumps CDR1, CDR2, MDR1, pilot screen, validation compound set, multiplex, phenotypic (AID 588506);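 also: Nile Red retained in cells so higher fluorescence means more efflux inhibition; 0 = negative control wells and 1 = enniatin B 25 µM full block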
Conditions: S. cerevisiae pump-expressing triplex, Nile Red efflux flow cytometry; at 10 µM; active compounds read high; the pumps come from Candida albicans;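 active = efflux inhibition above 0.42, the validation set average plus 4 SD; inconclusive = no clear call, values can overlap the other calls; inactive = the rest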

Efflux inhibition (fraction of control), inactive:
COc1cc(/C=C(\C#N)C(=O)N2CCc3ccccc32)ccc1O 0.19
O=C(Nc1ccccc1)c1ccccc1CCc1ccccc1 -0.12
COc1ccc(CCN2CCC(Nc3nc4ccccc4n3Cc3ccc(F)cc3)CC2)cc1 0.415
CCOc1ccc(CC2c3cc(OCC)c(OCC)cc3CCN2C(=O)CN2CCN(C)CC2)cc1OCC (stereo not given) -0.04
COc1ccc2c(CCNC(=O)c3ccc([N+](=O)[O-])cc3)c[nH]c2c1 -0.03
O=c1[nH]c(Cc2ccccc2)nc2c1oc1ccccc12 -0.17
O=C(c1ccccc1)N1CCN(C(=O)c2ccccc2)CC1 -0.13
COc1ccccc1C1(CC(=O)N2CCCCC2)CCOC(C(C)C)C1 (stereo not given) 0.33
COc1cc([C@@H]2c3cc4c(cc3[C@H](O)[C@H]3COC(=O)[C@H]23)OCO4)cc(OC)c1OC -0.13
N=C1C(c2ccccc2)=C(O)CN1CCCO -0.06
CCS(=O)(=O)Nc1cc(OC)c(OC)cc1Cc1nccc2cc(OC)c(OC)cc12 0.08
O=C(OCCN1CCCC1)C1(c2ccccc2)CCCC1 -0.06
CC(=O)N1CC2(C)CN(C(C)=O)CC(C)(C1)C2 0
COc1ccc(CCCC(=O)O)c(C)c1 -0.2
Cc1ccc2c(CN3CCN(Cc4ccc5c(c4)OCO5)CC3)cc(=O)oc2c1C -0.28
COc1ccc(C(=O)Nc2ccc(OC)c([N+](=O)[O-])c2)cc1Br -0.175
O=C(Oc1cccccc1=O)c1ccccc1 0
C=CCc1ccc(OCC(O)COc2ccc(CC=C)cc2OC)c(OC)c1 0.4
COc1cc(NC(=O)N[C@@H](Cc2ccccc2)C(=O)O)cc(OC)c1 -0.09
CC1/C(=C\c2ccc(Cl)cc2)C(=O)C2CC1C2(C)C (stereo not given) 0.05
CCC(=O)c1ccc(O)cc1 -0.14
COc1ccc(C(=O)[C@H]2[C@H]3C(=O)N(c4ccccc4)C(=O)[C@H]3C3C=CC=NN32)cc1 (stereo not given in full) 0.01
C[C@H](NC(=O)Nc1ccccc1F)C(=O)O -0.24
CCCN1C[C@H](CSC)C[C@@H]2c3cccc4[nH]cc(c34)C[C@H]21 0
C[C@H](NC(=O)OC(C)(C)C)C(=O)NCC1CCC(C(=O)O)CC1 (stereo not given in full) -0.06
